Sampled rows, rich in hits. Any-hit rate of the full collection: about 2.7%.
CendR NRP1 mod – modulators of CendR peptide binding to human neuropilin-1. FAM-RPARPAR peptide binding to NRP-1, fluorescence polarization. hit rate 0.85% among 360,000. O14786. inhibition, % at 25 µM. AID 602438;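 active = inhibition or corrected inhibition above about 18%, plus a signal ratio from 0.5 to 1.5, limit read from the data, passing the limit was not always enough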
CFTR F508del cor – correctors of CFTR F508del function in bronchial epithelial cells; CFBE cells, YFP halide quenching; stimulated with forskolin plus potentiator P3; % fluorescence drop versus neutral controls; hit rate 0.36% among 350,000; activity (quench increase), % at 7.58 µM;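 active = mean added fluorescence quench of at least 8% versus neutral control, with both replicates also reaching 8%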;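 note: cells transiently co-express mutant CFTR-F508del with the halide-sensitive YFP; corrector assay measuring rescue of mutant channel to the surface after 24 h compound exposure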
ATG4B inhibitor – blocks human ATG4B protease cleavage of LC3 substrate. Q9Y4P1. ATG4B cleavage of LC3-PLA2, NBD-HPC fluorescence, 1 h. inhibition, % at 8.33 µM. hit rate 0.51% among 340,000. AID 504462; in the data active = inhibition above about 40%
Target sequence (Q9Y4P1 whole entry, looked up): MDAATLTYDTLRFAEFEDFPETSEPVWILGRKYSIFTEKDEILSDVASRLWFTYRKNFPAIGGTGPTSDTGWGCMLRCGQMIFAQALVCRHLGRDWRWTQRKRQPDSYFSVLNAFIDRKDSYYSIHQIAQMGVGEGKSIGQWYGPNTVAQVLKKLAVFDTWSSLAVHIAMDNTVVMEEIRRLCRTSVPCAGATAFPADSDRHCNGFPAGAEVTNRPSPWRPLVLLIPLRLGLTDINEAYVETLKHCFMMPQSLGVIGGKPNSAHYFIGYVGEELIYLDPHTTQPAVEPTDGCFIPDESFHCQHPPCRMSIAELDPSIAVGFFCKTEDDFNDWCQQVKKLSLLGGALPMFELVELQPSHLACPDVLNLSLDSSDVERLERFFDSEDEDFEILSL
MPTP block – permeability transition pore inhibition | isolated mouse mitochondria, Ca2+ swelling absorbance, 30 min | inhibition, % at 10 µM | hit rate 1.4% among 360,000;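 active = inhibition of 50% or more, scaled per plate between neutral and stimulator controls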;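 note: 0% = DMSO wells given calcium and 100% = 1 mM EGTA wells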
SKN-1 inh – inhibitors of C. elegans SKN-1; C. elegans VP596 Pgst-4::GFP/RFP ratio, acrylamide-induced, 24 h; inhibition, % at 21.8 µM; hit rate 0.49% among 360,000; AID 624304;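 active = interference check ratio from 0.5 to 1.5 plus GFP to RFP signal ratio inhibition reaching or exceeding a fixed threshold, cut at about 30% in these data, passing the limit was not always enough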
ATG4B conf – confirmation of human ATG4B inhibitors. ATG4B protease fluorescent substrate cleavage assay. AID 504757. hit rate 92% among 320. inhibition, % at 8.33 µM. shares compounds with ATG4B inhibitor; in the data active = inhibition above about 39%
PLA2 counter – counter-screen for ATG4B inhibitors: human phospholipase A2 | shares compounds with ATG4B inhibitor | purified PLA2, NBD-C6-HPC fluorescence, 45 min | inhibition, % at 8.33 µM | hit rate 66% among 1,600 | AID 588402; in the data active = inhibition above about 50%
Target sequence (P04054 whole entry, looked up): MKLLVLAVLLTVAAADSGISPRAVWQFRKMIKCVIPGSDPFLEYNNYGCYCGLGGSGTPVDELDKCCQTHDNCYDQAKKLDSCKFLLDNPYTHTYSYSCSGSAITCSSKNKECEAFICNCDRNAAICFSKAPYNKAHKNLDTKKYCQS
Active calls of the source: *; . = no result given.

SMILES	CendR NRP1 mod	CFTR F508del cor	ATG4B inhibitor	MPTP block	SKN-1 inh	PLA2 counter	others
COc1cc(C2Nc3cc(Cl)c(S(N)(=O)=O)cc3S(=O)(=O)N2)ccc1OCc1ccccc1 (stereo not given)	-7.1	.	83.5*	-1.7	-4.7	84.9*
Cc1ccc(C(=O)COC(=O)CN2C(=O)C3C4CCC(C4)C3C2=O)cc1[N+](=O)[O-] (stereo not given)	5.8	1.2	-0.9	2.2	-7.0	.
O=C(N[C@H]1CC[C@H](CCNS(=O)(=O)c2cccc(Cl)c2)O[C@H]1CO)c1ccc(F)cc1	.	0.3	.	.	.	.
CN(C)CC(=O)N1[C@H](C#N)[C@H](c2ccccc2-c2ccccc2F)[C@@H]1CO	.	-2.3	.	.	.	.
C/C(=N\NC(=O)c1ccc(OC2CCCC2)cc1)c1ccc(O)cc1	-6.7	1.7	41.5*	0.2	7.6	48.4
O=S(Cc1ccccc1)CC(O)(c1ccc(Cl)cc1)c1ccc(Cl)cc1 (stereo not given)	-9.2	.	55.0*	9.1	18.8	60.2*
CSc1n[nH]c2nc3c(c(=O)n12)C1(CCCCC1)Cc1ccccc1-3	5.8	-0.1	42.0*	23.4	-10.1	33.2	ATG4B conf=45.9*
CO[C@H]1CN(C)C(=O)c2cc(NC(=O)Nc3cccc(Cl)c3)ccc2OC[C@@H](C)N(C(=O)Nc2c(C)noc2C)C[C@H]1C	.	-1.7	.	.	.	.
COc1ccc(Cn2c(O)c(C=Nc3ccccc3C(=O)O)c3ccccc3c2=O)cc1	-93.0	-3.0	17.1	5.9	12.1	.
COc1cc(C=NNc2ccc(S(=O)(=O)Nc3ccccc3C(=O)O)cc2[N+](=O)[O-])ccc1O	6.9	0.8	46.4*	6.9	-8.0	62.8*
O=C(C[C@H]1CC[C@@H]2[C@H](COC[C@H](O)CN2C(=O)c2ccccc2F)O1)NCc1ccccc1	.	2.4	.	.	.	.
COc1cc(CNn2nnnc2N)cc(Br)c1OCC(=O)NC(C)(C)C	-9.1	.	-6.2	0.4	-10.8	.
Oc1ccc(/C=N/N(Cc2ccccc2)c2ccccc2)c(O)c1O	6.5	-0.9	56.2*	4.5	12.3	75.2*
Cc1noc(C)c1S(=O)(=O)Nc1ccc2c(c1)CC(=O)N([C@H](C)CO)C[C@H](C)[C@@H](CN(C)C(=O)Nc1ccc(F)cc1)O2	.	-1.3	.	.	.	.
Clc1cccc(-c2nc(NCc3cccnc3)c3ccccc3n2)c1	-2.1	.	64.3*	0.3	15.6	70.5*
CCOc1ccc(-c2cc(NC(=O)c3c(F)cccc3F)c(C(=O)O)s2)cc1	-4.3	0.7	92.0*	2.6	-9.7	94.0*
CCn1cc(C(=O)OCC(=O)c2cc(C)n(-c3cccc(C(F)(F)F)c3)c2C)c(=O)c2ccc(C)nc21	-2.4	.	75.2*	4.4	5.7	67.2*
C[C@@H]1CN([C@@H](C)CO)C(=O)c2cc(NC(=O)Nc3ccc(C(F)(F)F)cc3)ccc2O[C@@H](C)CCCCO[C@H]1CN(C)Cc1ccccc1	.	0.2	.	.	.	.
Cc1ccc(C(O)c2ccncc2)cc1 (stereo not given)	-8.4	-3.7	1.0	0.8	-12.0	.
CCCC#Cc1cnc2c(c1)C(=O)N([C@H](C)CO)C[C@H](C)[C@@H](CN(C)C(=O)Cc1ccccc1)O2	.	2.6	.	.	.	.
O=C(NCC[C@H]1CC[C@@H](NS(=O)(=O)c2ccc(Cl)cc2)[C@H](CO)O1)c1ccccc1F	.	3.4	.	.	.	.
Cc1ccc(S(=O)(=O)Nc2ccc3c(c2)C(=O)N([C@H](C)CO)C[C@@H](C)[C@H](CN(C)Cc2ccc(Oc4ccccc4)cc2)O3)cc1	.	5.1	.	.	.	.
O=C(Nc1nccs1)[C@H]1[C@H](CO)[C@H]2Cn3c(ccc(-c4cccnc4)c3=O)[C@H]2N1CC1CCCC1	.	3.3	.	.	.	.
Cc1ccc(S(=O)(=O)Nc2ccc3c4c(cccc24)CC3)c(C)c1	-10.2	.	62.6*	-1.3	22.8	77.7*
CC(=O)c1cc2c(C)c(C(=O)c3ccccc3)oc2cc1O	-137.4	.	40.0*	3.5	16.0	-5.9
SMILES	CendR NRP1 mod	CFTR F508del cor	ATG4B inhibitor	MPTP block	SKN-1 inh	PLA2 counter	others
CCOC(=O)c1sc2ccccc2c1NC(=O)c1coc2ccccc2c1=O	-16.8	.	52.6*	3.8	-0.9	42.8
CCc1ccccc1NC(=S)/N=C(\N)Nc1nc(C)c2cc(C)ccc2n1	-3.3	.	79.7*	0.5	4.1	82.0*
COc1ccc(-c2ccc(C#N)c(SCC(=O)Nc3sc4c(c3C#N)CCC4)n2)cc1	-1.8	.	-7.0	0.1	33.2	.
O=C(CCCn1c(=S)[nH]c2cc3c(cc2c1=O)OCO3)N1CCN(c2ccccc2F)CC1	-1.1	.	50.6*	3.8	23.6	53.7*
CCN(CC(=O)N1CCc2ccccc2C1)S(=O)(=O)c1ccc2ccccc2c1	8.1	.	45.9*	0.0	0.5	40.9	ATG4B conf=66.0*
N#C/C(=N\Nc1ccc(Cl)cc1)C(=N)N1CCCCC1	4.0	.	3.6	4.0	6.0	.
C[C@H]1CN([C@@H](C)CO)C(=O)c2cc(-c3cccc(C(=O)N(C)C)c3)cnc2O[C@@H]1CN(C)S(=O)(=O)c1cccc(F)c1	.	0.8	.	.	.	.
C[C@@H]1CN([C@H](C)CO)C(=O)Cc2cc(NC(=O)Nc3cccc4ccccc34)ccc2O[C@@H]1CN(C)Cc1ccccc1	.	2.5	.	.	.	.
CC1=C(C(=O)Nc2cccc(C(=O)NCc3ccccc3C)c2)SCCO1	13.4	-2.3	54.0*	-1.2	-9.6	63.9*
CCC(=O)N1[C@@H]2CN(C(=O)c3ccncc3)c3ccccc3[C@@H]2[C@@H]1CO	.	-0.2	.	.	.	.
C=CCn1c(SCC(=O)Nc2ccc3c(c2)CCC3)nnc1-c1cccs1	9.9	.	67.3*	1.2	-21.5	51.7*
N=C1/C(=C\c2ccc(OC(=O)c3ccccc3)cc2)C(=O)N=C2SC(N3CCOCC3)=NN12	-32.7	0.0	57.0*	1.6	4.4	76.5*
Cc1cc(O)c(CN(C)C)c2c1C(=O)/C(=C/c1ccco1)O2	-0.4	-0.8	-5.7	-0.3	2.7	.
C[C@@H]1CN([C@@H](C)CO)C(=O)Cc2cc(NS(=O)(=O)c3ccc(F)cc3)ccc2O[C@H]1CN(C)Cc1ccc(-c2ccccc2)cc1	.	3.4	.	.	.	.
CC=Cc1ccc2n(c1=O)C[C@H]1[C@H](CO)[C@@H](C(=O)NC3CCCC3)N(C(=O)C3CC3)[C@@H]21 (mixture of isomers)	.	1.6	.	.	.	.
NC(=O)C1CCCCc2c1[nH]c1ccc(Cl)cc21 (stereo not given)	2.9	-1.9	55.9*	3.0	9.9	51.1*
COCC(=O)Nc1ccc2c(c1)C(=O)N(C)C[C@@H](OC)[C@H](C)CN(Cc1ccccc1)[C@H](C)CO2	.	0.7	.	.	.	.
Cc1cccc2cc(CN(Cc3cccs3)Cc3nnnn3Cc3ccccc3)c(=O)[nH]c12	5.9	.	48.6*	1.9	23.7	61.8*
O=C(NCCCN1CCOCC1)C1CC(=O)N(CCc2ccccc2)C1 (stereo not given)	1.0	.	-0.4	-0.2	-7.3	.

Compound activity: PubChem BioAssay, several laboratories
